Measurements published in PubChem BioAssay (NCI).
About 83,000 compounds went through this panel and 20% of them were active in at least one assay; those are over-represented in the sample as a whole.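 Cells were grown in 96-well plates and exposed to the test compound at a single concentration for 48 hours; results are reported as percent growth, with values below 10 considered active.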 Unmarked numbers belong to inactive results. Activity calls are given as the source filed them.

Columns and labels:
Test in all cases: NCI-60 one-dose screen, 48 h (100 = growth as untreated, 0 = no growth, -100 = all killed)
Details in all cases: 10 µM unless noted
NCI-H23 lung = tested on: NCI-H23 lung
NCI-H226 lung = tested on: NCI-H226 lung
NCI-H322M lung = tested on: NCI-H322M lung
HOP-62 NSCLC = tested on: HOP-62 NSCLC
NCI-H460 lung = tested on: NCI-H460 lung
HOP-92 NSCLC = tested on: HOP-92 NSCLC
NCI-H522 lung = tested on: NCI-H522 lung
A549/ATCC NSCLC = tested on: A549/ATCC NSCLC
786-0 renal = tested on: 786-0 renal
COLO 205 colon = tested on: COLO 205 colon
DU-145 prostate = tested on: DU-145 prostate
K-562 leukemia = tested on: K-562 leukemia
MALME-3M melanoma = tested on: MALME-3M melanoma
MDA-MB-231 breast = tested on: MDA-MB-231 breast
RXF 393 renal = tested on: RXF 393 renal
SF-268 CNS = tested on: SF-268 CNS
SF-295 CNS = tested on: SF-295 CNS
SF-539 CNS = tested on: SF-539 CNS
UACC-257 melanoma = tested on: UACC-257 melanoma
M14 melanoma = tested on: M14 melanoma

Compound	growth (NCI-H23 lung)	growth (NCI-H226 lung)	growth (NCI-H322M lung)	growth (HOP-62 NSCLC)	growth (NCI-H460 lung)	growth (HOP-92 NSCLC)	growth (NCI-H522 lung)	growth (A549/ATCC NSCLC)	growth (786-0 renal)	growth (COLO 205 colon)	growth (DU-145 prostate)	growth (K-562 leukemia)	growth (MALME-3M melanoma)	growth (MDA-MB-231 breast)	growth (RXF 393 renal)	growth (SF-268 CNS)	growth (SF-295 CNS)	growth (SF-539 CNS)	growth (UACC-257 melanoma)	growth (M14 melanoma)
COc1ccc(-n2c(=S)sc3c(Cl)nc(C)nc32)c(OC)c1	31.8%	100%	61.9%	90%	3.2% (active)	54.2%	20.8%	91.3%	75.3%	61.1%	6.39% (active)	2.62% (active)	80.2%	-14.9% (active)	42.6%	4.67% (active)	85.1%	20%	77.9%	-18.8% (active)
COc1ccc(-c2cc(-c3ccccc3)nc(SCCCC(=O)NO)n2)cc1OC	-2.44% (active)	10.4%	17.1%	5.03% (active)	1.88% (active)	-10.6% (active)	-22.8% (active)	-17.1% (active)	0.761% (active)	23.7%	1.4% (active)	3.02% (active)	-3.72% (active)	6.56% (active)	-21.1% (active)	-19.2% (active)	-0.804% (active)	14.8%	-18.2% (active)	-4.14% (active)
CC(C)(C)n1cc(-c2ccnc(NCCCNS(=O)(=O)c3ccc(Cl)cc3)c2)c(-c2cccc(O)c2)n1	14%	14%	10.6%	9.75% (active)	-66.7% (active)	-2.33% (active)	-55.7% (active)	9.33% (active)	-35.2% (active)	-86.8% (active)	13.1%	-23.3% (active)	-44.5% (active)	-24.4% (active)	-12% (active)	20.7%	-45% (active)	-26.1% (active)	-39.3% (active)	-23.2% (active)
C=C(C)[C@@H]1CC[C@]2(C(=O)N3CCNCC3)CC[C@]3(C)[C@H](CC[C@@H]4[C@@]5(C)C/C(=C/c6ccncc6)C(=O)C(C)(C)[C@@H]5CC[C@]43C)[C@@H]12	103%	95.7%	110%	107%	107%	95.8%	96.8%	102%	108%	113%	113%	97.3%	114%	116%	117%	103%	104%	105%	104%	108%
COc1ccc(/C=C2\Oc3cc(OCCCN4CCCC4)ccc3C2=O)c(OC)c1	87.9%	96.4%	94.6%	101%	23.5%	83.8%	75%	80.5%	89.4%	92.8%	71.2%	-30.4% (active)	106%	78.8%	77.3%	87.3%	99.8%	51.6%	103%	67.7%
O=C1C(Cl)=C(Nc2ccccn2)C(=O)c2ccccc21	40.5%	94.1%	115%	46.9%	62.6%	102%	58.3%	104%	111%	97.6%	-10.9% (active)	29.6%	-16.4% (active)	62.1%	95.3%	58.8%	82.9%	25.4%	-10% (active)	89.5%
COc1ccc(-c2nc(/C=N/Nc3cc(C)nc4ccc(Cl)cc34)c(C)o2)cc1	42.1%	75.6%	-92.5% (active)	83.2%	-89.2% (active)	-84.8% (active)	-85.2% (active)	-91.6% (active)	-87.5% (active)	-72.8% (active)	-94.1% (active)	-35% (active)	-90.9% (active)	-95.9% (active)	-96.8% (active)	-71.8% (active)	-73.5% (active)	-90% (active)	104%	-75.6% (active)
COc1ccc(C(=O)N2NC(=O)/C(=C/c3cn(-c4ccccc4)nc3-c3ccccc3)N=C2c2ccccc2)cc1	97.3%	102%	97.3%	115%	106%	100%	95.9%	91.6%	93%	120%	108%	105%	105%	93.8%	104%	98.2%	86.9%	115%	95%	110%
C[n+]1c(/C=C/c2c(O)ccc3ccccc23)ccc2ccccc21	37.2%	47.5%	42.9%	54.8%	9.44% (active)	-10.2% (active)	-6.6% (active)	51.3%	49.2%	25.3%	49.1%	6.81% (active)	40.4%	24.8%	37.9%	61.2%	40.6%	-14.9% (active)	46.1%	34.3%
CCN1CCN(c2nc(NNC(=O)c3ccccc3)nc(N3CCN(C(c4ccccc4)c4ccccc4)CC3)n2)CC1	67.5%	73%	90.3%	79.7%	3.33% (active)	59.3%	65.8%	54.2%	66.4%	-57% (active)	71.9%	9.4% (active)	4.38% (active)	71.7%	59.7%	76.9%	79.3%	73.1%	13.9%	0.297% (active)
O=C(O)C1CCCCN1c1nc(Cl)nc(Cl)n1 (stereo not given)	98.9%	89.1%	106%	101%	105%	106%	93.3%	101%	105%	106%	107%	103%	108%	110%	113%	99.2%	101%	92.6%	100%	108%
COc1ccc(C2=C(c3cc(OC)c(OC)c(OC)c3)C(=O)CC2)cc1	14.2%	46.5%	47.8%	38.1%	0.331% (active)	40%	-35.5% (active)	24.7%	28.9%	-27.9% (active)	-19.3% (active)	20.5%	35.3%	17.2%	1.23% (active)	33%	9.47% (active)	0.222% (active)	65.4%	2.99% (active)
C=C1CC2(OC1=O)C(=O)N(CCCN1C(=O)C3(CC(=C)C(=O)O3)c3ccccc31)c1ccccc12 (stereo not given)	57.6%	78.7%	86.1%	98.2%	44.3%	-27% (active)	-78% (active)	83.1%	20.1%	-58.8% (active)	37.4%	5.21% (active)	-48.5% (active)	-29.2% (active)	-61.1% (active)	70.6%	82.1%	9.24% (active)	30.4%	19.1%
CC1=NC2=CC=CC3=NC(C(Cl)(Cl)Cl)=NC(=N1)N23	59.9%	83.5%	92.5%	96.2%	69.1%	118%	54.9%	80%	88.7%	88.9%	50.4%	80.2%	33.6%	81.3%	38%	78%	95.6%	88.9%	63.9%	79.3%
O=C(NNC(=O)N1c2ccccc2C=Cc2ccccc21)c1ccc2ccccc2c1	98.4%	95.5%	99%	99.1%	100%	81.4%	85.9%	95.7%	96.1%	101%	95.5%	87.2%	95.6%	94.2%	103%	91.4%	93.5%	92.2%	103%	101%
